Measurements published in PubChem BioAssay AID687014 (The Scripps Research Institute Molecular Screening Center, 2013).
The campaign covered roughly 370,000 compounds. About 6,800 (1.8%) were called active. The sample holds actives, similar compounds and a random draw of the others, so the mix is not that of the screen.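 The calls were made as follows: active = activation above a cutoff set at the mean of all screened compounds plus 3 SD (cut at about 10% in these data); inactive = the rest.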

System: Nuclear hormone receptor DAF-12 (Heterodera glycines), GAL4 fusion
Assay: H. glycines DAF-12 receptor agonists, primary screen, cell-based, luminescence, HEK293, GAL4 fusion, UAS-luciferase (AID 687014);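 also: 0% = DMSO wells and 100% = sodium butyrate wells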
Settings: HEK293 GAL4-hgDAF12 UAS-luciferase reporter, agonist luminescence; at 6.8 µM; stronger effect = higher value; normalized to butyrate control

| Structure (SMILES) | activation |
| --- | --- |
| COc1ccc(C(=O)CSc2nnnn2C)c(OC)c1 | 1.57% (inactive) |
| C=CCN1[C@H](CC(C)C)COc2cccc(N3CCCC3)c2S1(=O)=O | 1.57% (inactive) |
| Cc1cc(NC(=O)Nc2ccccc2[N+](=O)[O-])no1 | 4.97% (inactive) |
| Cc1noc(C)c1NC(=O)Nc1ccc2c(c1)C(=O)N([C@H](C)CO)C[C@H](C)[C@H](CN(C)Cc1ccncc1)OCCCC[C@@H](C)O2 | 2.01% (inactive) |
| NC(=O)C1(Nc2ccc(-c3ccccc3)cc2)CCCC1 | 0.26% (inactive) |
| COC(=O)CCC(=O)N1CCCC(CO)(Cc2ccccc2)C1 (stereo not given) | 11.1% (active) |
| CC(=O)c1ccc(N2Cc3ccccc3C2)cc1 | 12.2% (active) |
| Cc1ccc(N/C=C/C(=O)c2ccccc2)cc1C | 19.8% (active) |
| O=C(c1c[nH]c2ccccc12)N1CCC(Oc2cccnc2)CC1 | 4.09% (inactive) |
| N#Cc1c(-c2ccccc2)c(-c2ccccc2)n[nH]c1=O | 0.04% (inactive) |
| COc1ccc(NC(=O)c2cc([N+](=O)[O-])ccc2NC(=O)CNC2CCCCC2C)c(OC)c1 (stereo not given) | 1.77% (inactive) |
| CCC1CCc2c(sc(NC(C)=O)c2C#N)C1 (stereo not given) | -1.78% (inactive) |
| CC(c1ccccn1)N(CCN(C)C)C(=S)Nc1ccccc1F (stereo not given) | 0.46% (inactive) |
| Cc1cc(C)nc(Nc2n[nH]c(-c3ccccc3N)n2)n1 | 12.2% (active) |
| CCOC(=O)c1ccc(NC2Nc3cc(C)nn3S2)cc1 (stereo not given) | 2.62% (inactive) |
| O=C(Nc1ccc2nc3n(c(=O)c2c1)CCCC3)c1ccc(Cl)nc1 | 1.23% (inactive) |
| CCCC1(C(=O)OCC)NC(c2ccc(N(C)C)cc2)C2C(=O)N(c3ccc4c(c3)OCCO4)C(=O)C21 (stereo not given) | -2.1% (inactive) |
| COc1ccc(CCNC(=O)CSc2nc3c([nH]2)c(=O)n(C)c(=O)n3C)cc1 | 0.07% (inactive) |
| COc1cccc(/C=C2\CC3(OC(C)=O)CCCN2C3)c1 (stereo not given) | 1.14% (inactive) |
| Cc1ccc(-c2csc(N(Cc3ccco3)C(=O)c3cccs3)n2)cc1 | 4.33% (inactive) |

| Structure (SMILES) | activation |
| --- | --- |
| CC(=O)N1CCCN(C2=Nc3ccccc3Sc3ccccc32)CC1 | -3.68% (inactive) |
| CCCCSc1nnc(-c2ccc(C)cc2)o1 | 8.59% (inactive) |
| O=C(NC1CCCCCC1)C1CCN(C(=O)c2ccc(Cl)cc2)CC1 | -2.28% (inactive) |
| O=C(/C=C/c1cnc2ccccc2n1)NC1CCCCCC1 | 11.9% (active) |
| Cc1cc(C(=O)NN=C/C=C/c2ccco2)n[nH]1 | -0.85% (inactive) |
| O=C(CSc1nc2ccccc2nc1N1CCCCC1)N1CCN(S(=O)(=O)c2cccc([N+](=O)[O-])c2)CC1 | 0.48% (inactive) |
| CCOC(=O)C1=C(C)NC2=C(C(=O)CC(C)(C)C2)C1c1ccc2c(c1)OCO2 (stereo not given) | -2.39% (inactive) |
| C[C@H]1[C@H](c2ccccc2)Oc2cc(Br)ccc2S(=O)(=O)N1Cc1cccc(F)c1 | -2.03% (inactive) |
| Cc1ccc2nc(-c3ccc(SCC(=O)Nc4cc(C)on4)nc3)[nH]c2c1 | 15.3% (active) |
| COc1ccc(CCC(C)N2CCc3ccccc3C2)cc1 (stereo not given) | 1.85% (inactive) |
| O=C(CSc1cccc[n+]1[O-])c1ccc(-c2ccccc2)cc1 | 10.8% (active) |
| COc1ccc(C(NC(=O)C2CCN(CCCc3ccccc3)CC2)c2cccs2)cc1 (stereo not given) | -0.24% (inactive) |
| CCOC(=O)c1cccc(NC(=O)CN(C)S(=O)(=O)c2ccc(-c3cocn3)s2)c1 | 1.77% (inactive) |
| CC(C)[C@H]1COCCS(=O)(=O)N1Cc1ccccc1-c1cccc2c1sc1ccccc12 | 2.06% (inactive) |
| COC(=O)[C@]12C[C@H](CC(=O)NCCCCc3ccccc3)C(=O)N(Cc3ccc4c(c3)OCO4)C1=C[C@H](C(C)(C)C)O[C@@H]2C | 0.98% (inactive) |
| COCc1cc(C)nc(SCC(=O)Nc2cccc(C)c2)c1C#N | 0.86% (inactive) |
| Cc1ccc(NC(=O)CN2CCC(C(N)=O)CC2)cc1[N+](=O)[O-] | 0.92% (inactive) |
| O=C(CNC(=O)c1ccccc1F)c1ccc(Br)cc1 | 11.4% (active) |
| O=C(CNC(=O)c1ccc2ccccc2c1)Nc1ncccc1O | 4.2% (inactive) |
| COc1ccc(-n2c(COc3ccccc3)nnc2SCC(=O)Nc2ccc3c(c2)OCO3)cc1 | -2.9% (inactive) |

| Structure (SMILES) | activation |
| --- | --- |
| Cc1sc2ncnc(N3CCC(C(=O)Nc4nc5ccc(Cl)cc5s4)CC3)c2c1C | 12.9% (active) |
| Cc1cc(N2CCN(C(=O)OC(C)(C)C)C[C@H]2C)ccc1N1CCN(Cc2ccccc2)[C@H](C)C1 | -0.97% (inactive) |
| COC(=O)[C@]12C[C@H](CC(=O)N3CCOCC3)C(=O)N(Cc3ccc(Cl)cc3Cl)C1=C[C@H](C(C)C)O[C@@H]2C1CC1 | -3.62% (inactive) |
| CC(NC(=O)c1cccc2ccccc12)c1ccc2c(c1)CCCC2 (stereo not given) | 1.33% (inactive) |
| Cc1ccc(SCCC(=O)NCc2ccccn2)cc1 | 0.65% (inactive) |
| CC(C)(C)C(c1nc2ccccc2[nH]1)n1c(Cc2csc3ccccc23)nc2ccccc21 (stereo not given) | 6.72% (inactive) |
| CC1(c2nnc(-c3ccncc3)o2)CC(c2cccnc2)=NO1 (stereo not given) | 3.68% (inactive) |
| O=c1cc(-c2ccccc2)[nH]c2cc(F)ccc12 | -0.32% (inactive) |
| CCn1c(=O)n2n(c1=O)[C@@]1(C=C3CCCC[C@H]32)N=C(NC(=O)c2ccccc2)N(Cc2ccccc2)[C@H]1Cc1ccccc1 | -2.77% (inactive) |
| COC(=O)Nc1nc2ccc(C(=O)C3CC3)cc2[nH]1 | 6.35% (inactive) |
| c1ccc(Nc2nc(-c3ccncc3)cs2)nc1 | 14.5% (active) |
| CC(=O)c1ccc(N2CCN(CC(O)c3ccccc3)CC2)cc1 (stereo not given) | -0.45% (inactive) |
| Cc1sc(NC(=O)c2ccc3ncsc3c2)c(C(N)=O)c1C | 8.75% (inactive) |
| COc1ccc(-c2csc(Cc3nc(O)cs3)n2)cc1 | 21.6% (active) |
| O=C(NCCCc1ccccc1)[C@H](Cc1ccccc1)NC1(C(=O)NCCc2c[nH]c3ccccc23)CCC1 | -3.84% (inactive) |
| CCOC(=O)c1c(S(=O)(=O)Nc2cccc(Cl)c2)c(C)n(C)c1C | -4.39% (inactive) |
| Cc1cccc(OCC(=O)Nc2ccc(C(=O)O)cc2NC(=O)COc2cccc(C)c2)c1 | -2.94% (inactive) |
| CCC1([N+](=O)[O-])COC(c2ccc(C)cc2)OC1 (stereo not given) | 1.83% (inactive) |
| COC(=O)c1c(-c2ccc(OC)cc2)c2c(c3c4ccccc4n(S(=O)(=O)c4ccc(C)cc4)c13)C(=O)N(C)C2 | -0.11% (inactive) |
| O=C(Nc1ncccc1O)c1ccc(S(=O)(=O)N2CCCCCC2)cc1 | 10.7% (active) |
